About 2,000 (36%) of roughly 5,500 compounds were called active. About 18% were inconclusive and are not listed. No stated cut-off is given here; in the data, active means normalized growth mostly below about 0.91 (no sharp cut-off); inconclusive means no clear call, values can overlap the other calls; inactive means mostly above about 0.92. The list shows a part of the results.
Assay: chemical genetic growth profiling, strain panel (AID 1159580);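 further: tested at 20 µM; growth read once vehicle control cultures reached saturation at 30 °C; 1 = growth at the plate median or of vehicle wells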
Conditions: S. cerevisiae deletion strains, growth OD

Measured: normalized growth

NC(=O)COc1c(F)cc(SCCNS(=O)(=O)c2ccccc2)cc1F
inactive: locus YAL040C, strain CLN3, stronger effect = lower value 1.03 | locus YCL061C, strain MRC1 (second series), stronger effect = lower value 1 | locus YDR363W, strain ESC2, stronger effect = lower value 0.968 | locus YER002W, strain NOP16, stronger effect = lower value 0.97 | locus YNL175C, strain NOP13, stronger effect = lower value 0.977 | locus YNL197C, strain WHI3, stronger effect = lower value 0.975 | locus YNL224C, strain SQS1, stronger effect = lower value 0.983 | locus YOR083W, strain WHI5 (second series), stronger effect = lower value 0.998 | locus YPL241C, strain CIN2, stronger effect = lower value 0.996
